Data on 13 compounds can be found in PubChem BioAssay (NCI).

This is part of a sample that, as a whole, favours compounds with a hit. Of some 83,000 tested, about 20% had one in any assay.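 Plates (96-well) were seeded with cells, treated with compound at one concentration, and incubated for 48 hours before percent growth was determined.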 Calls of active or inactive are those of the source. The calls were made as follows: active = growth percent below 10; inactive = the rest.

This test has as its system HL-60(TB) leukemia. In words: NCI-60 one-dose screen, 48 h (100 = growth as untreated, 0 = no growth, -100 = all killed). The following applies: 10 µM unless noted.
As to `C/C(=C\CSc1ccccc1C(=O)O)CCCC(C)CCCC(C)CCCC(C)C` (stereo not drawn), the growth is 41.2% (inactive).

As for `O=C(c1ccccc1)c1ccc2nc(-c3cccc(Cl)c3)[nH]c2c1`, the growth is 97.6% (inactive).

For the compound `Cc1cc(=O)oc2cc(OCCCCOc3ccc(/C=C/C(=O)Nc4ccccc4N)cc3)ccc12`, the growth was 0.47% (active).

Take `COc1ccc2c(c1)c(-c1cc3nc(-c4cn(C)c5ncccc45)cc(N)n3n1)cn2C`: the growth was -66.3% (active).

In the case of `COc1ccc(-c2cc(-c3cc(C(C)C)c(O)cc3C)nn2-c2ccc(S(N)(=O)=O)cc2)cc1`, the growth is 9.51% (active).

On to `N#C/C(=C1/C(=O)Nc2ccccc21)c1nnc(NC(=O)c2ccc(-n3c(=O)[nH]c4ccccc4c3=O)cc2)s1`, for which the growth is 7.15% (active).

`O=C(Nc1ccc(S(=O)(=O)N2CCCCC2)cc1)C(Cl)Cl`: the growth is 120% (inactive).

Take `O=C1/C(=C/C2=Cc3ccccc3OC2)SC(=S)N1c1ccccc1F`: the growth was 87.9% (inactive).

On to `O=C(OCCOCCO)N(c1cccc(Br)c1)c1nc(SCCN2CCOCC2)nc2c1cnn2CC(Cl)c1ccc(Br)cc1` (stereo not drawn), for which the growth is -46.8% (active).

As to `CC(C)c1sc(NC(=O)c2cc(NC(=O)c3cc(NC(=O)c4nccn4C)cn3C)cn2C)nc1C(=O)NCCCN(C)C`, the growth is 47.1% (inactive).

With `COc1ccc(C(=O)/C=C/c2ccc(Cl)c(C(F)(F)F)c2)cc1S(N)(=O)=O`, the growth is 6.1% (active).

Turning to `O=C(CSc1nc2sc3c(c2c(=O)n1-c1ccc(Cl)cc1)CCCC3)NNC(=O)c1ccc(F)cc1`, the growth was 109% (inactive).

Consider `O=c1onc(-c2cc3ccccc3nc2Cl)n1-c1cccc2ccccc12`, for which the growth was 33.5% (inactive).
